Shown are actives, neighbours in structure and some others; about 0.87% of the full set was active somewhere.
BLM helicase inh: qHTS Assay for Inhibitors of Bloom's syndrome helicase (BLM); RecQ-like DNA helicase BLM (Homo sapiens), P54132; recombinant BLM DNA unwinding, fluorescence dequenching; Potency, µM (top dose mostly 56.1 µM), inactives show top-dose activity change, negative = inhibition, usual class: inhibitors; 350,000 compounds, 0.2% hits; AID 2528, 2010;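 further: plate controls were vehicle for no effect and no enzyme for full effect; nearly all actives have a fitted effect of over 35% in size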
WRN inhibitor: qHTS for Inhibitors of WRN Helicase | Bifunctional 3'-5' exonuclease/ATP-dependent helicase WRN (Homo sapiens), Q14191 | WRN helicase unwinding, fluorescent forked duplex, kinetic | Potency, µM (titrated, usually from 114 µM), for the others: top-dose activity change, negative = inhibition, hits mostly inhibitors | 360,000 compounds, 0.46% hits | AID 651768, 2012; further: nearly all actives have a fitted effect of over 55% in size
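Kinetic red-fluorescence monitoring (525/598 nm) tracks WRN helicase activity after 100 nM fluorophore-quencher forked duplex and 2 mM ATP are added to 20 nM enzyme pretreated 15 min at room temperature with compound.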
RECQ1 inh: qHTS Assay for Inhibitors of RecQ-Like Dna Helicase 1 (RECQ1); 240,000 compounds, 0.54% hits; RECQ1 DNA unwinding, red fluorescence kinetic read; ATP-dependent DNA helicase Q1 (Homo sapiens), P46063; Potency, µM (top dose mostly 57.3 µM), for inactives: at the highest dose activity, negative = inhibition, actives largely listed as inhibitors;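 further: plate controls were vehicle for no effect and no enzyme for full effect; nearly all actives have a fitted effect of over 30% in size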
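RECQ1T1 50 nM; forked duplex (20 bp + 30-nt ss tails) 200 nM, ATP 2 mM final; pH 8.0, 2 mM MgCl2, 2.5 ug/ml poly(dI-dC); 15 min compound preincubation; discontinuous kinetic read over 2 h at RT.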
APE1 inh: qHTS Assay for Inhibitors of the Human Apurinic/apyrimidinic Endonuclease 1 (APE1). DNA repair nuclease/redox regulator APEX1 (Homo sapiens), P27695. recombinant APE1, TAMRA/BHQ-2 abasic DNA cleavage fluorescence. Potency, µM (top dose mostly 65.8 µM), for the others: top-dose activity change, negative = inhibition, most hits filed as inhibitors. 350,000 compounds, 0.35% hits;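 further: plate controls were vehicle for no effect and reference inhibitor for full effect; nearly all actives have a fitted effect of over 55% in size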
Target sequence (P27695 whole entry, looked up): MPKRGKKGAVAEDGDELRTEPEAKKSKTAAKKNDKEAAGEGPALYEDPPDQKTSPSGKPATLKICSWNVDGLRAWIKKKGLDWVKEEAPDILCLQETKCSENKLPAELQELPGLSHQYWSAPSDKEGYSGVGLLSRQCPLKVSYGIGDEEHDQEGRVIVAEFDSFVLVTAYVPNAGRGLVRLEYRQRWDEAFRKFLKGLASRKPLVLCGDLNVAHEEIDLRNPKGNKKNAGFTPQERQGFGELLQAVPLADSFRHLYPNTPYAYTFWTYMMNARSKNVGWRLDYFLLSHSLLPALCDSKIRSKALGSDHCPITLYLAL
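Compound pre-exposure to 0.75 nM APE1, 15 min at ambient temperature. Reaction initiated with 50 nM TAMRA/BHQ-2 THF substrate, read immediately in kinetic mode, 525 nm excitation, 598 nm emission.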
FEN1 inhibitor: qHTS Assay for the Inhibitors of Human Flap endonuclease 1 (FEN1). Potency, µM (top dose mostly 114 µM), without a hit: at the top dose activity change, negative = inhibition, usual class: inhibitors. Recombinant FEN1 flap cleavage, fluorescence, 15 min. AID 588795, 2011. 390,000 compounds, 0.35% hits; further: nearly all actives have a fitted effect of over 65% in size
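FEN1 at 10 nM, compound pretreatment for 15 min (room temperature), 50 nM final substrate to initiate; endpoint reads at 0 and 15 min; DMSO-only plates used as vehicle background.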
The depositor's hits bear a star; ! = a repeat was not active; [ ] = remark or other dose. The call rests on the fitted dose curve; in most records, active means well fitted curve in the direction sought with a large enough effect; inconclusive means small, poorly fitted or top-dose-only effect, or another doubt; inactive means no such curve, though single readings can be large; an effect the other way counts as inactive or inconclusive. Unless noted, on the % scale 0 is the no-effect control and ±100 the full control effect; potency means the concentration at half of the fitted maximal effect.

For COc1ccc(NC(=O)C2CCCN(S(=O)(=O)c3ccc4c(c3)CCCC(=O)N4)C2)cc1OC (centres undefined) the results were BLM helicase inh 1% and FEN1 inhibitor -4%.
For CCCCCCCCCC[n+]1ccc(/C=C/c2ccc(N(C)C)cc2)c2ccccc21 the results were FEN1 inhibitor 79µM*.
C=CCc1cccc2cc(C(=O)Nc3ccc(F)cc3)c(=O)oc12 was read as BLM helicase inh -2%, WRN inhibitor 7%, RECQ1 inh -3%, APE1 inh 18% and FEN1 inhibitor -9%.
For COc1ccc2nc3cc(Cl)ccc3c(Nc3cc(CN4CCCC4)c(O)c(CN4CCCC4)c3)c2n1 the results were BLM helicase inh inconclusive and APE1 inh 15µM*.
For Cc1cccc(CSc2nc(=O)c3c(n2C)NC(=O)CC3c2cc(F)cc(F)c2)c1 (centres undefined) the results were BLM helicase inh -1% and FEN1 inhibitor -6%.
For CC1=NN(c2cccc(C(=O)O)c2)C(=O)/C1=C\C=C/c1ccccc1 the results were BLM helicase inh -14%, WRN inhibitor inconclusive, RECQ1 inh -11%, APE1 inh -3% and FEN1 inhibitor 79µM*.
Screening O=C(NC1CCCCC1)c1sc(=S)n2c1[nH]c(=O)c1ccccc12 returned BLM helicase inh -9%, WRN inhibitor 50µM*, RECQ1 inh inactive, APE1 inh -4% and FEN1 inhibitor inconclusive.
`COc1ccc2nc(-c3cccc(F)c3)sc2c1` gave APE1 inh -1%.
CCN(CCCN(C)C)c1ccc(/C=C/c2ccnc3ccccc23)cc1 was read as FEN1 inhibitor 50µM*.
For COc1cccc(C2CC(c3cccs3)=NN2C(=O)CSc2nc3c(cnn3-c3ccc(F)cc3)c(=O)[nH]2)c1OC (centres undefined) the results were BLM helicase inh inconclusive, WRN inhibitor 5%, RECQ1 inh -12%, APE1 inh 4% and FEN1 inhibitor 18µM*.
Screening O=C(CNC(=O)Cc1ccccc1)N=Nc1c(O)[nH]c2ccccc12 returned BLM helicase inh -4%, WRN inhibitor -8%, APE1 inh 14% and FEN1 inhibitor -2%.
Screening CCCCCOc1ccc(/C=c2\sc3nc(=O)c(-c4ccccc4)nn3c2=O)cc1OC returned BLM helicase inh 0%, WRN inhibitor -22%, RECQ1 inh -16%, APE1 inh inconclusive and FEN1 inhibitor -1%.
C/C(N)=C(/C#N)C(=O)CSc1nnnn1-c1ccc(C)cc1 was read as BLM helicase inh -7%, WRN inhibitor -9%, RECQ1 inh 20µM*, APE1 inh -3% and FEN1 inhibitor -19%.
Cc1nc(NC(=O)c2ccccc2)sc1-c1csc(Nc2ccc(C(=O)O)cc2)n1 was read as BLM helicase inh -21%, WRN inhibitor -9%[11.6 µM], RECQ1 inh -11%, APE1 inh 15% and FEN1 inhibitor 35µM*.
Screening O=[N+]([O-])c1cc(/C=N/n2c(-c3cccnc3)n[nH]c2=S)ccc1Cl returned BLM helicase inh -15%, WRN inhibitor inconclusive, RECQ1 inh 2%, APE1 inh 0% and FEN1 inhibitor 56µM*.
COc1cc2nc(N3CCCN(C)CC3)nc(NC3CCN(Cc4ccccc4)CC3)c2cc1OC was read as FEN1 inhibitor 18µM*.
COc1ccc(Nc2nc(N3CCOCC3)nc(N3CCOCC3)n2)cc1 was read as BLM helicase inh -1%, WRN inhibitor 5%, APE1 inh 36% and FEN1 inhibitor -2%.
Cc1ccc(S(=O)(=O)OCC(=O)Nc2ccc(C(=O)O)c(O)c2)cc1 was read as WRN inhibitor inconclusive and FEN1 inhibitor 28µM*.
O=C(CCc1ccc(O)cc1)c1c(O)cc(O)cc1O[C@H]1OC(CO)C(O)C(O)C1O (some centres undefined) was read as BLM helicase inh 5%, RECQ1 inh -6% and APE1 inh -2%.
Cc1ccc(C(=O)c2oc3ccccc3c2NC(=O)Cc2coc3cc(C)ccc23)cc1 was read as BLM helicase inh 5% and FEN1 inhibitor -3%.
For COc1cccc(CNC(=O)c2ccc(-n3c(C)cc4c3CCCC4)cc2)c1 the results were BLM helicase inh -5% and FEN1 inhibitor -4%.
